From PubChem BioAssay AID602258 (National Center for Advancing Translational Sciences (NCATS), 2012)
Inconclusive results are not listed. Where a call stands in place of a potency, no number is given. Calls of active or inactive are those of the source. Calls come from the whole dose curve; as a rule, active = well fitted activation curve with a large enough effect; inconclusive = small, poorly fitted or top-dose-only effect; inactive = no such curve, though single readings can be large or run the other way.

These compounds were tested against Relaxin receptor 2 (Homo sapiens) (UniProt Q8WXD0) (assay: qHTS Assay for Agonists of the Relaxin Receptor RXFP1: RXFP2 SAR). Details: HEK293 RXFP2 cAMP TR-FRET agonist, 30 min; series mostly up to 78.1 µM.
From the text: The relaxin hormone is involved in the variety of biological functions in normal tissues and diseases. The role of relaxin is well-established in female reproduction and parturition, mammary gland and endometrial development, maintenance of myometrial quiescence during pregnancy. Relaxin signaling through its G protein-coupled receptor (GPCR) RXFP1 results in ECM remodeling through regulation of collagen deposition, cell invasiveness, proliferation and overall tissue homeostasis. […] Recombinant human relaxin (rhRlx) is currently being tested in clinical trials as a protective agent in congestive heart failure, in treating severe preeclampsia, and as an anti-fibrotic agent in systemic sclerosis. Upon relaxin binding RXFP1 activation leads to the activation of adenylate cyclase (AC) via Gs. cAMP will activate PKA, which phosphorylates many signaling proteins. Thus, detection of cAMP increase is an easy and reliable indication of relaxin receptor activation. To screen for agonists of the relaxin receptor, a HEK293T cell line stably transfected with RXFP1 was used. RXFP1 activation was assayed by changes in cAMP levels as detected with a time-resolved fluorescence energy transfer (TR-FRET) cAMP detection kit. This assay measures activation of a cell expressing RXFP2, another GPCR targeted by relaxin, to determine the selectivity of compounds for RXFP1. NIH Chemical Genomics Center [NCGC] NIH Molecular Libraries Probe Production Centers Network [MLPCN] MLPCN Grant: R03 MH085705-01A1 Assay Submitter (PI): Alexander Agoulnik
This is a cell-based assay for cAMP second messenger response to screen for agonists of the RXFP2 receptor. The assay was conducted in the presence of a PDE4 inhibitor (Ro 20174). The cells were lysed and the cAMP levels were measured with a TR-FRET cAMP kit. Presence of cAMP in the cell lysate disrupts binding between the cryptate-labeled anti-cAMP and d2-labeled cAMP pair, leading to a decrease in the TR-FRET signal. Data were normalized to the controls for basal activity (buffer only) and 100% activity (29 nM porcine relaxin). The EC50 values were determined from concentration-response data modeled with the standard Hill equation 1536-well assay protocol for the HEK293 RXFP2 cAMP assay: (1) Add 3 ul HEK293 RXFP2 cell culture. 2000 cells/well in DMEM/F12, 10% FBS, 1x Pen/Strep (dispensed offline with MultiDrop Combi). (2) Incubate 16-24 hr at 37C, 5% CO2. (3) Add 1 ul 400uM Ro20174 in DPBS, 0.05% BSA, 0.005% Tween 20. (3) Add 23 nl compounds in DMSO solution. Final concentration was 0.5 - 58 uM. (4) Incubate 30 min at 37C, 5% CO2. (5) Add 1 ul cAMP-d2 in lysis buffer (HTRF cAMP HiRange kit, CisBio). (6) Add 1 ul anti-cAMP antibody-cryptate in lysis buffer (HTRF cAMP HiRange kit, CisBio). (7) Incubate 30 min at room temperature. (6) Detect the assay plate in a ViewLux plate reader (PerkinElmer) with Ex=320 nm, Em1=615 nm and Em2=665 nm. Keywords: relaxin, RXFP1, RXFP2, G-protein coupled receptor, cAMP, agonist, high throughput screening, MLSMR, MLSCN, NIH Roadmap, qHTS and NCGC

Chain of Relaxin receptor 2 (Homo sapiens) (Q8WXD0 whole entry, looked up): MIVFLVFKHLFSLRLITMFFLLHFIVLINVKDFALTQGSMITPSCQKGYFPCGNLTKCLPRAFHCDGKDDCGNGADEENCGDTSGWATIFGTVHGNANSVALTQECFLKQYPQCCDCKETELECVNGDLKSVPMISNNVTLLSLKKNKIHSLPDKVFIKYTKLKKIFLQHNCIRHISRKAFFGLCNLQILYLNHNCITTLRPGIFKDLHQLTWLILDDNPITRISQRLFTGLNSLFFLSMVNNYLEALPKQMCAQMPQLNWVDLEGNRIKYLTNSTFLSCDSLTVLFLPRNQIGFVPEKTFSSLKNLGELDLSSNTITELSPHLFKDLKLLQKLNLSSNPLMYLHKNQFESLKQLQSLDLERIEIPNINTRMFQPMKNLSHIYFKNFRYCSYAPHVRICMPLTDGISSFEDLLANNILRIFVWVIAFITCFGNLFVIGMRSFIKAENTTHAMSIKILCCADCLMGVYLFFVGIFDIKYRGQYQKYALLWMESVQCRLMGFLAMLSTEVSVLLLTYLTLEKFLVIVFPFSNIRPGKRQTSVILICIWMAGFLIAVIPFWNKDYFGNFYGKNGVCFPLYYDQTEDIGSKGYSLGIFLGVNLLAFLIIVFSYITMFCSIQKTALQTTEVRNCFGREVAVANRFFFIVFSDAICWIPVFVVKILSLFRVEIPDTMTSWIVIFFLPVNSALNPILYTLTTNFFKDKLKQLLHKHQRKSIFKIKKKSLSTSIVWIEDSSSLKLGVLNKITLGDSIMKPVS

| Compound | Potency |
| --- | --- |
| COc1ccccc1C(=O)N(C)c1ccccc1C(=O)Nc1cccc(C(F)(F)F)c1 | inactive |
| O=C(Nc1cccc(C(F)(F)F)c1)c1ccccc1NC(=O)C1CCCC1 | inactive |
| O=C(NCc1cccc(C(F)(F)F)c1)c1ccccc1NC(=O)C1CCCCC1 | inactive |
| CCOc1ccccc1C(=O)Nc1ccccc1C(=O)Nc1cccc(S(=O)(=O)C(F)(F)F)c1 | 7.47 µM (active) |
| COc1ccc(C(=O)Nc2ccccc2C(=O)Nc2cccc(C(F)(F)F)c2)cc1 | inactive |
| Cc1ccc(NC(=O)c2ccccc2NC(=O)C2CCCCC2)cc1 | inactive |
| O=C(Nc1ccc(C(F)(F)F)cc1)c1ccccc1NC(=O)C1CCCCC1 | inactive |
| COc1ccccc1C(=O)Nc1ccc(C(=O)Nc2cccc(C(F)(F)F)c2)cc1 | inactive |
| CCCCC(=O)Nc1ccccc1C(=O)Nc1cccc(C(F)(F)F)c1 | inactive |
| CCOc1ccccc1S(=O)(=O)Nc1ccccc1C(=O)Nc1cccc(S(=O)(=O)C(F)(F)F)c1 | inactive |
| O=C(Nc1cccc(C(F)(F)F)c1)c1ccccc1NC(=O)C1CCC1 | inactive |
| CCOc1ccccc1C(=O)Nc1cnccc1C(=O)Nc1cccc(S(=O)(=O)C(F)(F)F)c1 | inactive |
| O=C(Nc1cccc([N+](=O)[O-])c1)c1ccccc1NC(=O)C1CCCCC1 | inactive |
| COCCOc1ccccc1C(=O)Nc1ccccc1C(=O)Nc1cccc(C(F)(F)F)c1 | 5.29 µM (active) |
| O=C(Nc1ccccc1)c1ccccc1NC(=O)C1CCCCC1 | inactive |
| CCOc1ccccc1C(=O)Nc1ncccc1C(=O)Nc1cccc(S(=O)(=O)C(F)(F)F)c1 | inactive |
| CCCCOc1ccccc1C(=O)Nc1ccccc1C(=O)Nc1cccc(S(=O)(=O)C(F)(F)F)c1 | inactive |
| COc1ccccc1C(=O)Nc1ccccc1C(=O)Nc1cccc(S(=O)(=O)C(F)(F)F)c1 | inactive |
| O=C(Nc1cccc(Cl)c1)c1ccccc1NC(=O)C1CCCCC1 | inactive |
| CC(C)(C)c1cccc(NC(=O)c2ccccc2NC(=O)C2CCCCC2)c1 | inactive |

| Compound | Potency |
| --- | --- |
| O=C(Nc1cccc(-c2ccccc2C(F)(F)F)c1)c1ccccc1NC(=O)C1CCCCC1 | inactive |
| CC(C)Oc1ccccc1C(=O)Nc1ccccc1C(=O)Nc1cccc(C(F)(F)F)c1 | inactive |
| COc1cccc(NC(=O)c2ccccc2NC(=O)C2CCCCC2)c1 | inactive |
| CCSc1ccccc1C(=O)Nc1ccccc1C(=O)Nc1cccc(S(=O)(=O)C(F)(F)F)c1 | inactive |
| COCCOc1ccccc1C(=O)Nc1cccc(C(F)(F)F)c1 | inactive |
| Cc1ccccc1C(=O)Nc1ccccc1C(=O)Nc1cccc(C(F)(F)F)c1 | inactive |
| CN(C)CCOc1ccccc1C(=O)Nc1ccccc1C(=O)Nc1cccc(C(F)(F)F)c1 | inactive |
| O=C(Nc1ccccc1C(=O)Nc1cccc(C(F)(F)F)c1)c1ccccc1Cl | inactive |
| O=C(Nc1cccc(-c2cccc(C(F)(F)F)c2)c1)c1ccccc1NC(=O)C1CCCCC1 | inactive |
| Cc1cccc(NC(=O)c2ccccc2NC(=O)C2CCCCC2)c1 | inactive |
| CCOc1ccccc1-c1nc2c(C(=O)Nc3cccc(S(=O)(=O)C(F)(F)F)c3)cccc2[nH]1 | inactive |
| O=C(Nc1cccc(C(F)(F)F)c1)c1ccccc1NC(=O)C1CCCCCC1 | inactive |
| O=C(Nc1cccc(C(F)(F)F)c1)c1ccccc1NC(=O)C1CCCCC1 | inactive |
| CCOc1ccccc1C(=O)NCCC(=O)Nc1cccc(S(=O)(=O)C(F)(F)F)c1 | inactive |
| CCOc1ccccc1C(=O)Nc1ccccc1CNc1cccc(S(=O)(=O)C(F)(F)F)c1 | inactive |
| O=C(Nc1cccc(SC(F)(F)F)c1)c1ccccc1NC(=O)C1CCCCC1 | inactive |
| O=C(Nc1ccccc1C(=O)Nc1cccc(C(F)(F)F)c1)c1cccnc1 | inactive |
| COc1ccccc1C(=O)Nc1cccc(C(=O)Nc2cccc(C(F)(F)F)c2)c1 | inactive |
| COc1ccccc1CNc1ccccc1C(=O)Nc1cccc(C(F)(F)F)c1 | inactive |
| CCC(CC)C(=O)Nc1ccccc1C(=O)Nc1cccc(C(F)(F)F)c1 | inactive |
